Sampled rows, rich in hits. Any-hit rate of the full collection: about 0.41%.
N370S GC mod = inhibitors or activators of N370S glucocerebrosidase for Gaucher disease; AID 2101; Potency, µM (titrated, usually from 59.4 µM), for the others: top-dose activity change, negative = inhibition, hits mostly inhibitors; actives 0.092% (n = 330,000); N370S GC spleen homogenate, 4MU-glucoside fluorescence; P04062;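 note: 0% = full enzyme activity and -100% = no enzyme basal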
GAA glycogen = GAA glycogen-cleavage inhibition or activation; P10253; recombinant GAA, glycogen substrate, Amplex Red glucose oxidase fluorescence; Potency, µM (highest dose often 76.4 µM), inactives show at the top dose activity change, negative = inhibition, most hits filed as inhibitors; actives 0.38% (n = 300,000);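 note: 0% = full enzyme reaction and -100% = no-enzyme basal signal; the screen sought inhibitors and activators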
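Recombinant human enzyme (4 nM); glycogen substrate; 37 C, 40 min, pH 5.0. Readout: coupled glucose oxidase/Amplex Red fluorescence.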
GAA spleen mod = lysosomal alpha-glucosidase (human) modulation. Potency, µM (series often up to 79.9 µM), for the others: top-dose activity change, negative = inhibition, usual class: inhibitors. AID 2112. actives 0.006% (n = 240,000). human spleen homogenate, 4-MU-alpha-glucoside fluorescence;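 note: 0% = enzyme with vehicle and -100% = no enzyme basal signal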
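Enzyme source: human spleen homogenate, 1 ug/well. Buffer 50 mM citric acid/K phosphate pH 5.0, 0.01% Tween-20. 4-MU-alpha-glucoside 1 mM; 37 C x 40 min; NaOH/glycine stop; fluorescence.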
Lamin A splicing = LMNA splicing modulation | HeLa LMNA splicing GFP/RFP minigene ratio, 48 h | Potency, µM (doses to about 46.1 µM), for the others: at the highest dose ratio change, negative = inhibition, actives largely listed as inhibitors | actives 0.01% (n = 200,000); active = well fitted inhibition curve with a large enough effect in the signal ratio, with a control signal flat, not every such curve was filed as active; inconclusive = small, poorly fitted or top-dose-only effect, or effect the other way, or a change in a side signal; the % refers to the signal ratio
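S3 HeLa cells stably expressing lamin A-EGFP splicing minigene plus DsRed2, 600 cells/well, 48 h compound exposure at 37C. Laser-scanning cytometry; analysed as GFP (500-530 nm)/RFP (575-640 nm) total intensity ratio; 0.5% DMSO vehicle.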
GAA inh = alpha-glucosidase (human) inhibition; P10253; purified human GAA, 4-MU-alpha-glucoside fluorescence; Potency, µM (top dose mostly 76.9 µM), for inactives: at the highest dose activity change, negative = inhibition, most hits filed as inhibitors; actives 0.005% (n = 200,000);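 note: plate controls were uninhibited enzyme wells for no effect and no-enzyme background for full effect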
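Enzyme (4 nM final) mixed with compound (up to 77 uM), then 4-MU-alpha-D-pyranoside (400 uM final) added; 20 min at room temperature, pH 5.0. Reaction stopped at pH 10, fluorescence read, AC50 derived by Hill fit.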
Numbers without * were called inactive; ? = inconclusive; nt = no result shown; ! = not active in a repeat; [ ] = dose if it differs, or a comment. Unless noted, calls come from the whole dose curve; as a rule, active = well fitted curve in the direction sought with a large enough effect; inconclusive = small, poorly fitted or top-dose-only effect, or another doubt; inactive = no such curve, though single readings can be large; an effect the other way counts as inactive or inconclusive. Unless noted, % is set by controls: 0 for no effect and ±100 for the full control effect; potency is the fitted concentration of half-maximal effect.

SMILES | N370S GC mod | GAA glycogen | GAA spleen mod | Lamin A splicing | GAA inh
COc1ccc(N(CC(=O)Nc2cccc(F)c2)S(=O)(=O)c2c(C)[nH]c(=O)[nH]c2=O)cc1 | 11µM* | nt | nt | nt | nt
COc1cc2cc3c4c(cc(OC)c(OC)c4c2cc1OC)CCN3C | 13% | nt | 16% | nt | nt
CC(=O)Nc1ccc(S(=O)(=O)Nc2ccc([N+](=O)[O-])cc2)cc1 | 16µM* | nt | 12% | -29% | nt
Cc1c(N=Cc2ccco2)c(=O)n(-c2ccccc2)n1C | 11% | 10µM* | -15% | 2% | 3%
C=C1C(c2ccc(C)cc2)=CCc2cc(C)cc(C)c21 | ? | nt | 9% | nt | nt
COc1ccc2nc(C)cc(SCC(=O)N/N=C/c3ccc(O)c(O)c3)c2c1 | -25% | 7µM* | 0% | nt | -12%
CCCCCCCC/C=C/CCCCCCCC(=O)NCCOP(=O)(O)O | ? | nt | -10% | nt | nt
Cc1cc(SCC(=O)N/N=C/c2ccc(O)c(O)c2)c(C)cc1Br | -8% | 18µM* | -1% | -6% | -4%
c1cc(-c2cnn3cc(-c4ccc(OCCN5CCCCC5)cc4)cnc23)ccn1 | -13% | nt | 6% | nt | nt
COc1ccc(O)c(-c2c(-c3ccc(Cl)cc3)n[nH]c2C)c1 | -17% | 10µM* | 1% | ? | -8%
CN(Cc1ccccc1)c1nc2c(S(=O)(=O)c3cccc(Cl)c3)nnn2c2ccsc12 | nt | -1%[76.3 µM] | nt | nt | nt
O=C(NNC(=S)NC1CCCCC1)c1ccc(Cl)s1 | 1% | 50µM* | -14% | ? | ?
CCOc1ccc(NC(=S)N(CCc2c(C)[nH]c3ccc(C)cc23)Cc2ccncc2)cc1 | 14µM* | -14% | 3% | ? | -11%
CCN(CC)CCCNC(=O)CCCn1ncn2c(cc3occc32)c1=O | nt | -10%[76.3 µM] | nt | nt | nt
O=C(O)c1ccc(/C=N/n2cc(-c3ccccc3)[nH]c2=S)cc1 | -2% | 28µM* | -1% | nt | nt
COc1ccc2[nH]cc(CCNc3ccnc(-c4ccccc4C)n3)c2c1 | 14µM* | nt | -21% | ? | nt
c1nc2nc(Nc3ccc(N4CCOCC4)cc3)nc(NC3CCCCC3)c2[nH]1 | -21% | nt | 4% | nt | nt
Cc1ccc(C)c(N2CCN(S(=O)(=O)c3ccc4c(c3)NC(=O)CC(=O)N4)CC2)c1 | 14µM* | -9%[76.3 µM] | nt | nt | nt
COc1ccc(Cn2ccnc2)cc1Br | 26% | 0% | 0% | ? | 1%
Cc1ccc(NC(=O)c2nc[nH]c2C(=O)N[C@@H](C)c2ccccc2)cc1 | 20% | 0% | -1% | nt | nt
COc1cc(C2c3sc(=O)[nH]c3SC3C(=O)N(c4ccc(C)cc4)C(=O)C32)ccc1O (centres undefined) | -11% | 11µM* | -1% | nt | -9%
O=C(N[C@H]1CCCc2ccccc21)O[C@@H]1C(=O)c2cc(Br)ccc2O[C@H]1c1ccc2c(c1)OCO2 | -16% | nt | 7% | nt | nt
COc1ccc(NC(=O)c2ccco2)cc1NC(=O)C(C)(C)Oc1ccc(Cl)cc1 | nt | -25%[76.3 µM] | nt | nt | nt
Cc1cc(Br)ccc1NC(=O)CSc1c2c(nc3ccccc13)CCC2 | nt | -12%[76.3 µM] | nt | nt | nt
CC(=O)Nc1cc(C(C)C)c(O)c(C(C)C)c1 | 5% | 11µM* | -6% | -1% | -8%
SMILES | N370S GC mod | GAA glycogen | GAA spleen mod | Lamin A splicing | GAA inh
CCOC(=O)N1CCCN(/[N+]([O-])=N/Oc2ccc([N+](=O)[O-])cc2[N+](=O)[O-])CC1 | -5% | nt | -2% | nt | nt
c1csc(CNc2nc(-c3cccs3)nc3ccccc23)c1 | 18µM* | -22% | -9% | nt | ?
CCOc1ccc(CCNC(=O)c2nn(C)c3c2CSc2ccccc2-3)cc1 | nt | -3%[76.3 µM] | nt | nt | nt
O=C(O)c1cccc(N/N=C/c2cccc3ccccc23)c1 | -9% | 32µM* | nt | nt | nt
CN1C/C(=C/c2ccc(B(O)O)cc2)C(=O)/C(=C/c2ccc(B(O)O)cc2)C1 | 0% | nt | 4% | nt | nt
Nc1nc(C2CC2)c(Sc2sc(N)nc2C2CC2)s1 | -13% | 6.3µM* | 2% | -15% | 5%
Nc1ccc2oc(Cc3ccc(Cl)cc3)nc2c1 | nt | -20%[76.3 µM] | nt | nt | nt
COc1ccc(S(=O)(=O)NCCc2csc3nc(-c4ccc(Cl)cc4)nn23)cc1C | nt | nt | nt | -5%[46 µM] | nt
CCC(Sc1nc2ccccc2c2nc(CCn3c(C)nc4ccccc43)nn12)C(=O)Nc1ccc(F)cc1 (centres undefined) | nt | nt | nt | -3%[46 µM] | nt
O=S1(=O)C2CC3C=CC2(O3)C(O)C(Cc2ccccc2)N1Cc1cccc(C(F)(F)F)c1 (centres undefined) | -9% | nt | 1% | nt | nt
CCOC(=O)C1CCc2sc(N)c(C#N)c21 (centres undefined) | -1% | 5µM* | 6% | 7% | -13%
CC(=O)N1CCN(c2ccc(NC(=O)c3ccc(C)cc3)cc2)CC1 | 2% | 1% | -5% | -4% | 7%
Cc1[nH]c2ccccc2c1C(=O)CSc1nc2ccccc2c(=O)n1CCCN1CCOCC1 | 10µM* | -13% | -9% | ? | -9%
COc1ccc(Cl)cc1NC(=O)[C@H]1O[C@@H]2OC(C)(C)O[C@@H]2[C@H]2OC(C)(C)O[C@H]21 | nt | -9%[76.3 µM] | nt | nt | nt
O=C(NCc1ccc(F)cc1)c1ccc(NC(=O)N2CC3CCCN3c3ccccc32)cc1 (centres undefined) | nt | 16µM* | nt | nt | nt
Oc1ccc(NC(=S)Nc2ccccc2)cc1 | ? | 11µM*! | -2% | ? | 3%
Cc1ccc(N2C(=O)CC(N3CCN(c4ccccn4)CC3)C2=O)cc1 (centres undefined) | -7% | 8% | 0% | 14%[46 µM] | 9%
Cc1cccc(NC(=S)NNC(=S)NCc2ccccc2)c1 | 10%[12.8 µM] | 7.9µM* | -1% | ? | -7%
COc1ccccc1C1=Nn2c(nnc2-c2ccccc2O)SC1 | ? | nt | 6% | nt | nt
Cc1ccc(Nc2c(-c3ccc(N4CCOCC4)cc3)nc3ncccn23)c(C)c1 | -24% | 32µM* | 4% | 12% | 3%

Source: PubChem
